Test [1] has as its target Estrogen receptor beta (Homo sapiens) (UniProt Q92731). In words: qHTS assay to identify small molecule agonists of the estrogen receptor beta (ER-beta) signaling pathway (AID 1259377; active = well fitted activation curve with a large enough effect in the signal ratio in the repeat runs, not every such curve was filed as active; the % refers to the signal ratio). A digest of the protocol:
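Ratiometric beta-lactamase FRET read-out came after 2 h substrate loading at room temperature. It followed 16 h compound treatment at 37C of GripTite HEK293T cells carrying a UAS-bla reporter, plated in 2% charcoal-stripped FBS medium.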

Test [2] has the same target. The test can be described thus: qHTS assay to identify small molecule antagonists of the estrogen receptor beta (ER-beta) signaling pathway (AID 1259378; active = well fitted inhibition curve with a large enough effect in the signal ratio in the repeat runs, not every such curve was filed as active; the % refers to the signal ratio; note: potency is the fitted concentration of half-maximal effect). In short, it runs like this: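 ER-beta-UAS-bla HEK293T (GripTite) cells in 2% charcoal-stripped FBS medium were preincubated 6 hr at 37C, dosed with compound, then stimulated with 1 nM E2 (final) for 16 hr; beta-lactamase reporter read by B/G FRET fluorescence after 2 hr substrate loading.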

The nature of test [3]: qHTS assay to identify small molecule agonists of the androgen receptor (AR) signaling pathway in the presence of an antagonist - cell viability counter screen (AID 1259379). Note: nearly all actives have a fitted effect of over 25% in size. Note: potency is the fitted concentration of half-maximal effect. A digest of the protocol:
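Viability counter screen: CellTiter-Fluor fluorescence, measured in the same wells as the luciferase read-out. MDA-kb2 cells, 3,000/well, with nilutamide at 3.0uM final and compounds at 15 concentrations, 16 hr at 37C, 0% CO2.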

Test [4] can be described thus: qHTS assay to identify small molecule agonists of the estrogen receptor beta (ER-beta) signaling pathway - cell viability counter screen (AID 1259380). Note: nearly all actives have a fitted effect of over 30% in size. Note: potency is the fitted concentration of half-maximal effect. A digest of the protocol:
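Luminescence read-out (CellTiter-Glo, 30 min, room temp) taken in the same wells as the beta-lactamase reporter assay; ER-beta-UAS-bla HEK293T cells exposed to DMSO-dissolved compounds for 16 hr at 37C in 2% charcoal-stripped FBS medium.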

Test [5] in a line: qHTS assay to identify small molecule antagonists of the estrogen receptor beta (ER-beta) signaling pathway - cell viability counter screen (AID 1259382). Note: series mostly up to about 92 µM; nearly all actives have a fitted effect of over 55% in size. In short, it runs like this: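 Luminescent ATP read-out (CellTiter-Glo, 30 min, RT) taken in the same wells as the bla reporter assay. HEK293T ER-beta-UAS-bla cells in 2% charcoal-stripped FBS were exposed to compounds with 1nM E2 for 16 hr at 37C.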

For test [6], the target named is Estrogen receptor (Homo sapiens) (UniProt P03372). The test can be described thus: qHTS assay to identify small molecule agonists of the estrogen receptor alpha (ER-alpha) signaling pathway in the presence of an antagonist (AID 1259383; calls by dose curve; note: top concentration of the series differs between compounds; nearly all actives have a fitted effect of over 15% in size). A digest of the protocol:
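Luciferase luminescence (ONE-Glo, 30min at room temperature) measured in VM7Luc4E2 cells after 22hr compound exposure at 15 concentrations, with 10.0nM ICI-182,780 final present; cells express endogenous ER-alpha and carry four EREs upstream of luciferase.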

Test [7] in a line: qHTS assay to identify small molecule agonists or antagonists of the thyroid stimulating hormone receptor (TSHR) signaling pathway - wild type cell line counter screen (AID 1259384; calls by dose curve). A digest of the protocol: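 Wild-type HEK293 cells were plated 18 h at 37 C/5% CO2, pin-dosed with compound plus Ro20-1724 medium, held 30 min at room temperature, then given cAMP-d2 and anti-cAMP-cryptate; fluorescence was read after 1 h. Fifteen concentrations, triplicate.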

Test [8] concerns the target Thyrotropin receptor (Homo sapiens) (UniProt P16473). In words: qHTS assay to identify small molecule antagonists of the thyroid stimulating hormone receptor (TSHR) signaling pathway (AID 1259385; calls by dose curve; note: nearly all actives have a fitted effect of over 20% in size). A digest of the protocol: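 TSHR-HEK293 cells were plated and held 18 h at 37C/5% CO2, then given compound plus Ro20-1724 and stimulated with TSH at 1.5 ng/mL final. After 30 min at room temperature, cAMP was detected with cAMP-d2/anti-cAMP-cryptate (1 h) by fluorescence.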

A short description of test [9]: qHTS assay to identify small molecule agonists of the estrogen receptor alpha (ER-alpha) signaling pathway in the presence of an antagonist - cell viability counter screen (AID 1259386).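 Note: cells exposed to compounds for 22 h at 37 °C before the viability read; nearly all actives have a fitted effect of over 30% in size.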 Note: potency is the fitted concentration of half-maximal effect. In short, it runs like this:
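Read-out: CellTiter-Fluor fluorescence after 1hr reagent incubation, measured in the same wells as the luciferase readout. VM7Luc4E2 cells were exposed to 15 compound concentrations with 10.0nM ICI-182,780 for 22hr at 37C.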

Test [10] has as its target Androgen receptor (Homo sapiens) (UniProt P10275). The test can be described thus: qHTS assay to identify small molecule agonists of the androgen receptor (AR) signaling pathway in the presence of an antagonist (AID 1259381; calls by dose curve; note: nearly all actives have a fitted effect of over 15% in size). In short, it runs like this:
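Luciferase read-out (ONE-Glo, 30min room temperature) in MDA-kb2 MMTV-reporter cells; agonist mode run in presence of AR antagonist nilutamide, 3.0uM final. Compounds tested as 15-point series, 16hr exposure at 37C, 0% CO2.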

The structures appear in SMILES notation. Records with an inconclusive call do not appear. The source made the active and inactive calls. Unless noted, calls come from the whole dose curve; as a rule, active = well fitted curve in the direction sought with a large enough effect in the repeat runs; inconclusive = weak or mixed curves; inactive = no such curve, though single readings can be large; an effect the other way counts as inactive or inconclusive.

Consider 27 molecules from PubChem BioAssay (Tox21).

Estrogen receptor (Homo sapiens), sequence (P03372 whole entry, looked up): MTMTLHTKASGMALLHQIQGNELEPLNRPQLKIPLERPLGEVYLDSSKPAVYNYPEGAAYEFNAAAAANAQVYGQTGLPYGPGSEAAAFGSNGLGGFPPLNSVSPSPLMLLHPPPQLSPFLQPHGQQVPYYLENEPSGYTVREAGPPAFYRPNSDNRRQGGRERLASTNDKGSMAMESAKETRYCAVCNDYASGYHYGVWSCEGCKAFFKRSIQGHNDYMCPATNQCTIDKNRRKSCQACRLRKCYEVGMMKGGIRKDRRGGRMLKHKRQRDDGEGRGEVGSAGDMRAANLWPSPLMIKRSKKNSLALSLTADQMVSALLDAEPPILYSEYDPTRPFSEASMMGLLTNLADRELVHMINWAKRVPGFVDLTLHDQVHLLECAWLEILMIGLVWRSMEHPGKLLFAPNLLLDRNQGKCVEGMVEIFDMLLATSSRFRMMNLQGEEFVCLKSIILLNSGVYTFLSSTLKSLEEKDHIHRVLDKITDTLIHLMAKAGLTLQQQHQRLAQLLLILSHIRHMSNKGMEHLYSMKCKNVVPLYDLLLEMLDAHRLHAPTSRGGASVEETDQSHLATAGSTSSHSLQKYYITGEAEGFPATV
Thyrotropin receptor (Homo sapiens), sequence (P16473 whole entry, looked up): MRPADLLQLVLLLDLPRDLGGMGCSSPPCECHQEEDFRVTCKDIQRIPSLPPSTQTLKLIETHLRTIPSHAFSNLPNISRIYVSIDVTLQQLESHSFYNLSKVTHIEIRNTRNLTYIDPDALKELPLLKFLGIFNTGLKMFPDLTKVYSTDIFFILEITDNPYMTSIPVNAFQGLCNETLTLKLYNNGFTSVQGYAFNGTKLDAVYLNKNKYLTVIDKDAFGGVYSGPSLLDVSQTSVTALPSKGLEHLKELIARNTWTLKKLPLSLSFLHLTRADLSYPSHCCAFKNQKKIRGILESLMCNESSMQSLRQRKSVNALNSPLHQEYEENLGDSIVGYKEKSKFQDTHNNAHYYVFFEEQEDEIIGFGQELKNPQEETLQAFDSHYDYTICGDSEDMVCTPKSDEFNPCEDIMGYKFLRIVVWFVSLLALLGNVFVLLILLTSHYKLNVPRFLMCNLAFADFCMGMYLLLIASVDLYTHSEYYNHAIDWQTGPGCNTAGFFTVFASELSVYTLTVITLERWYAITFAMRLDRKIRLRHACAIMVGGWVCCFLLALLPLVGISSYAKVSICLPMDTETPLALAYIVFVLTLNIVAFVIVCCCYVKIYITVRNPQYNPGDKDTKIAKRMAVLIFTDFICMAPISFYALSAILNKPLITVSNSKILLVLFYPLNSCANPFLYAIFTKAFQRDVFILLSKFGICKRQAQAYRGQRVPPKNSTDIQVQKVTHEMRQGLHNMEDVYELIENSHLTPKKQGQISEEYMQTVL
Estrogen receptor beta (Homo sapiens), sequence (Q92731 whole entry, looked up): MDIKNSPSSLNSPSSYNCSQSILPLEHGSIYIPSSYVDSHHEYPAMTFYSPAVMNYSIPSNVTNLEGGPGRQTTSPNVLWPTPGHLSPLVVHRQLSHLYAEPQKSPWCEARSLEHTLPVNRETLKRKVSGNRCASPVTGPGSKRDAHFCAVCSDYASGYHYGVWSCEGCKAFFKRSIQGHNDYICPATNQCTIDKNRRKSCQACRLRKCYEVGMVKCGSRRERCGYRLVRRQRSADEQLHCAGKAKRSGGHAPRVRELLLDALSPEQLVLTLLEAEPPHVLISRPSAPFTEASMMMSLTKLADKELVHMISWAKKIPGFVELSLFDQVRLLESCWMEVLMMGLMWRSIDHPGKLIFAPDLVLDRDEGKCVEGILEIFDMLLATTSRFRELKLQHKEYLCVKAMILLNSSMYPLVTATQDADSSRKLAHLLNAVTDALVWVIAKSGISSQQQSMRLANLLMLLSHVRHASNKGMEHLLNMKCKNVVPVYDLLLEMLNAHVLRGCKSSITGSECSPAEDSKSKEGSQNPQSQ
Androgen receptor (Homo sapiens), sequence (P10275 whole entry, looked up): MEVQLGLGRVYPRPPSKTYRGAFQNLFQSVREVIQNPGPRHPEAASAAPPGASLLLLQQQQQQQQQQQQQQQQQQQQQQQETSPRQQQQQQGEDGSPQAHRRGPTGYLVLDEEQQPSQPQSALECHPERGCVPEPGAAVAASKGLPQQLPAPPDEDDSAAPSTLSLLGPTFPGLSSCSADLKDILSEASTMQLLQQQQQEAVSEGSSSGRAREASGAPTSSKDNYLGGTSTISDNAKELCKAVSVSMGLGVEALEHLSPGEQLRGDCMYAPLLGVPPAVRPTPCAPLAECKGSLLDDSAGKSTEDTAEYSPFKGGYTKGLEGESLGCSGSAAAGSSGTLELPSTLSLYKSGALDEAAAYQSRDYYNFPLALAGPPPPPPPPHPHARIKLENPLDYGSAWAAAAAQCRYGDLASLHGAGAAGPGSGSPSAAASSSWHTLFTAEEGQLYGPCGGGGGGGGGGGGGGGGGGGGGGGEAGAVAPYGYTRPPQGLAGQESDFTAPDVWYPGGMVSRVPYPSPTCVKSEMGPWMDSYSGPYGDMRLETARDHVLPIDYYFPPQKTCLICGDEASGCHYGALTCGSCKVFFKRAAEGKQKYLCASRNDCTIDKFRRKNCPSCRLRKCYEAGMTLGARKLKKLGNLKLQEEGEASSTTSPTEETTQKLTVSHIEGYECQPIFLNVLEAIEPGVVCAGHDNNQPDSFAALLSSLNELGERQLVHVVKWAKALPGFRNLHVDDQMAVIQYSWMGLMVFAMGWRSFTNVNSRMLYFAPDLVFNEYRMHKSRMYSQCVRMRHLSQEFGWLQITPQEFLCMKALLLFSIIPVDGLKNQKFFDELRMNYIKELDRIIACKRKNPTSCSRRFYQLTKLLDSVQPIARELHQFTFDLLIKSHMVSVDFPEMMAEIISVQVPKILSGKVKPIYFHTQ

As to `C=CCC1([C@H](C)CCC)C(=O)NC(=O)NC1=O`, the Potency entry in [1], in [2], in test [3], in test [4], in test [5] and in test [6] was “inactive” throughout. For the same molecule, the Potency result in [8] and in test [9] was “inactive” throughout. Besides, in [7], the call was inactive.

Take `CCCCCCCCCC(=O)O[C@H]1CC[C@H]2[C@@H]3CCC4=CC(=O)CC[C@@H]4[C@H]3CC[C@]12C`: the Potency entry in [1], in test [2], in [3], in test [4], in test [5] and in test [6] was “inactive” throughout. Besides, the Potency entry in test [9] is “inactive”.

Turning to `O=[N+]([O-])c1ccccc1CCl`, the Potency entry in test [1], in test [2], in [3], in test [4], in [5] and in test [6] was “inactive” in each case. Moreover, the Potency result in [8] and in test [9] was “inactive” in each case. Further, in test [7], the call was inactive.

`CC(Cl)Cl`: the Potency entry in [1], in test [2], in [3], in test [4], in test [5] and in test [6] was “inactive” each time. Moreover, the Potency result in test [8] and in [9] was “inactive” each time. Also, in test [7], the molecule was classed as inactive.

Regarding `c1ccoc1`, the Potency result in test [1], in test [2], in test [3], in [4], in [5] and in test [6] was “inactive” each time. In addition, the Potency entry in test [8] and in test [9] was “inactive” each time. Besides, the outcome in test [7] was inactive.

For the molecule `O=C(O)COc1ccc(Cl)cc1`, the Potency result in test [1], in test [2], in test [3], in test [4], in test [5] and in [6] was “inactive” throughout. Also, the Potency result in test [9] is “inactive”. Besides, the call in [7] was inactive.

Regarding `Nc1nc(=S)[nH][nH]1`, the Potency entry in test [1], in test [2], in test [3], in test [4], in test [5] and in test [6] was “inactive” throughout. Moreover, the Potency result in test [8] and in [9] was “inactive” throughout. Besides, the call in [7] was inactive.

Take `CCOP(=S)(Oc1ccc([N+](=O)[O-])cc1)c1ccccc1` (stereo not drawn): the Potency entry in test [1], in test [2], in test [3], in test [4], in test [5] and in test [6] was “inactive” in each case. Besides, the Potency entry in [9] is “inactive”.

On to `C=CC(=O)OCCCCO`, for which the Potency result in test [1], in test [2], in [3], in test [4], in test [5] and in test [6] was “inactive” throughout. The Potency entry in test [8] and in test [9] was “inactive” throughout. Also, in [7], the molecule was called inactive.

As for `C=CC(=O)OCC(C)C`, the Potency entry in test [1], in test [2], in test [3], in test [4], in test [5] and in test [6] was “inactive” each time. For the same molecule, the Potency entry in [8] and in [9] was “inactive” throughout. Further, the molecule was classed as inactive in test [7].

Turning to `CC1(C)[C@H](C=C(Cl)Cl)[C@@H]1C(=O)O[C@@H](C#N)c1cccc(Oc2ccccc2)c1`, the Potency result in test [1], in test [2], in [3], in test [4], in test [5] and in test [6] was “inactive” throughout. Besides, the Potency entry in test [8] and in test [9] was “inactive” throughout. In addition, the result in [7] was inactive.

Turning to `N#CCc1ccccc1`, the Potency entry in test [1], in test [2], in [3], in test [4], in test [5] and in [6] was “inactive” each time. The Potency result in [8] and in test [9] was “inactive” each time. In addition, the outcome in [7] was inactive.

As to `[O-][Cl+]O`, the Potency result in test [1], in [2], in test [3], in test [4], in test [5] and in test [6] was “inactive” each time. In addition, in test [9], the Potency result is “inactive”.

Consider `c1ccc(C2CC2)c(OCC2=NCCN2)c1`, for which the Potency entry in test [1], in [2], in test [3], in test [4], in test [10] and in [5] was “inactive” each time. The Potency entry in test [6] and in [9] was “inactive” in each case.

In the case of `CCCCCCC#N`, the Potency result in [1], in test [2], in [3], in test [4], in [5] and in [6] was “inactive” each time. The Potency result in test [8] and in test [9] was “inactive” throughout. Moreover, the outcome in test [7] was inactive.

Consider `COC(=O)C(Br)CBr` (stereo not drawn), for which the Potency result in test [1], in test [2], in test [3], in test [4], in test [5] and in test [6] was “inactive” throughout. In addition, the Potency result in test [9] was “inactive”.

`CCCN(CCCl)c1c([N+](=O)[O-])cc(C(F)(F)F)cc1[N+](=O)[O-]`: the Potency result in test [1], in test [2], in [3], in test [4], in [5] and in [6] was “inactive” throughout. Also, the Potency result in [8] and in test [9] was “inactive” throughout. In addition, the molecule was classed as inactive in test [7].

With `CO/C=C(/C(=O)OC)c1ccccc1COc1cccc(C(F)(F)F)n1`, the Potency entry in test [1], in test [5] and in test [6] was “inactive” each time. In addition, the Potency in test [2] was 3.85 µM (active); in test [3] it was 5.44 µM (active); in test [4], 4.85 µM (active); in test [9] it was 8.63 µM (active). Also, in test [7], the result was inactive.

Consider `CCCCCC[N+](=O)[O-]`, for which the Potency result in test [1], in test [2], in test [3], in test [4], in test [10] and in [5] was “inactive” throughout. For the same molecule, the Potency result in test [9] is “inactive”. For the same molecule, the molecule was classed as inactive in test [7].

On to `O=[Se]=O`, for which the Potency result in [1], in [2], in test [4], in test [5], in test [6] and in [8] was “inactive” throughout. In addition, the Potency in test [3] is 9.62 µM (active); in [9] it was 21.5 µM (active). Further, the outcome in [7] was inactive.

In the case of `CCBr`, the Potency entry in [1], in [2], in test [3], in [4], in test [5] and in test [6] was “inactive” each time. For the same molecule, the Potency result in test [9] was “inactive”. In addition, the molecule was called inactive in test [7].

For the molecule `CCO[C@H]1O[C@@H]2OC3(C)CC[C@H]4[C@H](C)CC[C@@H]([C@H]1C)[C@@]24OO3`, the Potency entry in test [1], in [2], in test [3], in test [4], in [10] and in test [5] was “inactive” each time. Further, the Potency entry in test [6] and in test [9] was “inactive” throughout.

With `C[C@@H]1CC[C@H]2[C@@H](C)C(=O)O[C@@H]3O[C@@]4(C)CC[C@@H]1[C@]32OO4`, the Potency entry in test [1], in test [2], in test [3], in test [4], in test [10] and in test [5] was “inactive” each time. Further, the Potency entry in [8] and in test [9] was “inactive” in each case. For the same molecule, the outcome in test [7] was inactive.

`COC(C)(C)CCC[C@H](C)C/C=C/C(C)=C/C(=O)OC(C)C`: the Potency entry in test [1], in test [2], in test [3], in test [4], in test [10] and in test [5] was “inactive” in each case. Also, the Potency entry in test [8] and in [9] was “inactive” throughout. The molecule was classed as inactive in [7].

For the molecule `CCCCC(O)(Cn1cncn1)c1ccc(Cl)cc1Cl` (stereo not drawn), the Potency result in [1], in test [3], in [10], in test [6] and in test [9] was “inactive” throughout. The results for the Potency in test [2] and in [4] were 48.5 µM (active) and 68.5 µM (active), respectively. Also, in test [7], the result was inactive.

Take `NC(=O)CI`: the Potency entry in [1], in [2], in test [3], in test [4], in test [5] and in test [6] was “inactive” each time. In addition, the Potency entry in [9] is “inactive”. For the same molecule, the outcome in [7] was inactive.

Turning to `Cc1ccc2ccccc2c1`, the Potency result in test [1], in test [2], in test [3], in test [4], in test [10] and in test [5] was “inactive” each time. For the same molecule, the Potency entry in test [6], in test [8] and in test [9] was “inactive” throughout. Besides, in test [7], the molecule was classed as inactive.
